Data published in PubChem BioAssay.
Activity calls are given as the source filed them.

How the values were obtained:
[1] = test system: Human papillomavirus type 1a protein E7 (residues 44-93); test: small molecules binding HPV E7 44-93 – biochemical, small-molecule microarray, residues 44-93, 635 nm fluorescence, primary screen (AID 1108); settings: fluorescence 635 nm, higher = more signal;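 further: E7 fragment applied at 1 µg/mL in TBST for 1 h at 4 C; score combines spot fluorescence with its signal to noise ratio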
[2] = hepatitis C replication reporter changes, two-sided – Huh7 cells, luciferase reporter, HCV replication inhibitor project, primary screen (AID 1109); settings: Huh7 HCV replicon luciferase reporter, 48 h; higher = more signal;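 further: huh7 hepatoma cells harbouring a luciferase neomycin HCV replicon reporter; luciferase luminescence as measure of HCV replicon replication; test concentration not given here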
[3] = target: Left-right determination factor 2 (Homo sapiens) (UniProt O00292); test: small molecules binding LEFTY2 protein – biochemical, small-molecule microarray, 635 nm fluorescence scan, primary screen (AID 1110); settings: higher = more signal
Left-right determination factor 2 (Homo sapiens), sequence (O00292 whole entry, looked up): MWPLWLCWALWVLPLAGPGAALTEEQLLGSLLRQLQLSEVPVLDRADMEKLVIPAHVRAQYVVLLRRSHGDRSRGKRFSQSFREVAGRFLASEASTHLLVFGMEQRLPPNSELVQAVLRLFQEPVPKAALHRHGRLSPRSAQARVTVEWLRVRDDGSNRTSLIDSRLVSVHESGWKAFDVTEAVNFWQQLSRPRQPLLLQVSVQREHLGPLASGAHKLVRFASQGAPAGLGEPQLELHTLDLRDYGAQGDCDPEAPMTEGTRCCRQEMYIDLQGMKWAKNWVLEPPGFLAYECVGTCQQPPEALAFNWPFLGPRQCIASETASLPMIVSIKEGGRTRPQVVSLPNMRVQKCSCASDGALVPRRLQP

[4] = target: Calmodulin-1 (Homo sapiens) (UniProt P0DP23); test: small molecules binding calmodulin-1 with EGTA – biochemical, small-molecule microarray, Cy5-labelled CALM1, profiling panel (AID 1111); settings: Cy5-CALM1 binding fluorescence, higher = more signal;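 further: labelled calmodulin applied in Tris saline Tween buffer holding calcium plus EGTA and DTT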
[5] = target: Calmodulin-1 (Homo sapiens) (UniProt P0DP23); test: small molecules binding Ca-loaded calmodulin-1 – biochemical, small-molecule microarray, Cy5-labelled CALM1, plus calcium, artefact control for SMM control-protein annotation, profiling panel (AID 1112); settings: Cy5-CALM1 binding fluorescence, higher = more signal;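 further: score merges spot fluorescence with signal to noise from triplicate slides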
[6] = probe aWnt5a binding to arrayed compounds – biochemical, biotinylated probe, 635/667 nm fluorescence, primary screen (AID 1113); settings: small-molecule microarray, higher = more signal;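 further: score merges 667 nm fluorescence intensity with signal-to-noise per printed feature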
[7] = probe aShh binding to arrayed compounds – biochemical, biotinylated probe, 635/667 nm fluorescence, primary screen (AID 1114); settings: small-molecule microarray, higher = more signal;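 further: probe is biotin-labelled aShh protein from a stem cell growth factor screen; measures binding of labelled protein to compounds printed on the slide; score merges feature fluorescence at 667 nm with signal-to-noise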
[8] = probe aNog binding to arrayed compounds – biochemical, biotinylated probe, 635/667 nm fluorescence, primary screen (AID 1115); settings: small-molecule microarray, higher = more signal;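 further: probe is biotinylated aNog protein used at 0.15 µg/mL for 1 h at 4 C; z-score combines 667 nm fluorescence of each spot with its signal to noise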
[9] = target: Torsin-1A-interacting protein 1 (Homo sapiens) (UniProt Q5JTV8); test: compound microarray binding of lysate hLAP1 – cell lysate, small-molecule microarray, COS7 lysate, 635/667 nm fluorescence, primary screen (AID 1116); settings: 635 nm fluorescence, higher = more signal
Torsin-1A-interacting protein 1 (Homo sapiens), sequence (Q5JTV8 whole entry, looked up): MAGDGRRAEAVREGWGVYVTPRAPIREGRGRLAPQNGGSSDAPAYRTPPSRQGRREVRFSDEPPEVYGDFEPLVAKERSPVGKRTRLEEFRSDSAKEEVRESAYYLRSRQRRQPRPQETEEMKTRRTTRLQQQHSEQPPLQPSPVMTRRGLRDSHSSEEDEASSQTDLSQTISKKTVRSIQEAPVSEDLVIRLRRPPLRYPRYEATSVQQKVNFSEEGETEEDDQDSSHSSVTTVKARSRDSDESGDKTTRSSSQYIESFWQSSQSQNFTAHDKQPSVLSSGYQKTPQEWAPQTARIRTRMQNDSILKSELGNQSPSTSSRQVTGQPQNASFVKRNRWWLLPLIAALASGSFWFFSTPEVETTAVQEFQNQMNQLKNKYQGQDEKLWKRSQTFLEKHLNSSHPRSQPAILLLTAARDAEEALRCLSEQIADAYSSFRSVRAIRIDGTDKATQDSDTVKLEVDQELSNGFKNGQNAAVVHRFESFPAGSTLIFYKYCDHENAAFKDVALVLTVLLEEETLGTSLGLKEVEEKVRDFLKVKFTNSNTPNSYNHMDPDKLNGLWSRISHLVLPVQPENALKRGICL

[10] = target: Alpha-bungarotoxin (Bungarus multicinctus) (UniProt P60615); test: compounds binding labelled alpha-BTX control protein – biochemical, small-molecule microarray, Alexa647 label, 635/667 nm fluorescence, artefact control for SMM control protein annotation, profiling panel (AID 1117); settings: alpha-BTX-A647 binding fluorescence, higher = more signal
Alpha-bungarotoxin (Bungarus multicinctus), sequence (P60615 whole entry, looked up): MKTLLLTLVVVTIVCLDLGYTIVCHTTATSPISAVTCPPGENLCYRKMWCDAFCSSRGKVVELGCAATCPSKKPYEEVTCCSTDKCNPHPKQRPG

Albumin (Bos taurus) = Albumin (Bos taurus) (UniProt P02769); test: compounds binding labelled BSA control protein – biochemical, small-molecule microarray, Alexa647 label, 635/667 nm fluorescence, artefact control for SMM control protein annotation, profiling panel (AID 1118); settings: BSA-A647 binding, fluorescence 635 nm, higher = more signal;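 further: score merges 667 nm emission intensity and signal-to-noise per printed compound spot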
Albumin (Bos taurus), sequence (P02769 whole entry, looked up): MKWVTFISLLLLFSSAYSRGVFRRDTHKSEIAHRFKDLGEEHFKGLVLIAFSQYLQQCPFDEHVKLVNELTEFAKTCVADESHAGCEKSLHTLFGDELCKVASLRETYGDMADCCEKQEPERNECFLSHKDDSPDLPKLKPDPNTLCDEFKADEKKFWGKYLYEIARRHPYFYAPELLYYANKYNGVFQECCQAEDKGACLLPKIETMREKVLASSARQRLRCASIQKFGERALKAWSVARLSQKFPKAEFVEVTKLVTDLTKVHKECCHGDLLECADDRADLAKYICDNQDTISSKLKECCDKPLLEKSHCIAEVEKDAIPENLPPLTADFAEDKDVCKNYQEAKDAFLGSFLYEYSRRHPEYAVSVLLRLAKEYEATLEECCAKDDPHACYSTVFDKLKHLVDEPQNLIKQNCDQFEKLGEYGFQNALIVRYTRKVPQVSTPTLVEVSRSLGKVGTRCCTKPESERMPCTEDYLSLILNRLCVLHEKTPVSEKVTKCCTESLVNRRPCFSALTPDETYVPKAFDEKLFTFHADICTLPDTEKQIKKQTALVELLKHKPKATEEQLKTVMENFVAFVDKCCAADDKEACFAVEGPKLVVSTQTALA

[11] = probe aXIP binding to arrayed compounds – biochemical, NeuroSMM set, 635/667 nm fluorescence, primary screen (AID 1119); settings: small-molecule microarray, higher = more signal, called active from +8 up or from −8 down;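 further: probe is the protein aXip251-270 applied at 1 µg/mL to compound-printed slides; binding of probe to printed compounds measured as 667 nm fluorescence plus signal to noise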
[12] = probe aNOTCH3 binding on compound microarray – biochemical, small-molecule microarray, 635/667 nm fluorescence, primary screen (AID 1120); settings: higher = more signal;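 further: probe is a biotin-tagged antibody raised against NOTCH3 rather than NOTCH3 protein; score merges spot fluorescence near 667 nm with spot signal to noise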
[13] = probe aNOTCH2 binding on compound microarray – biochemical, small-molecule microarray, 635/667 nm fluorescence, primary screen (AID 1121); settings: higher = more signal;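 further: score merges feature fluorescence read at 667 nm with its signal to noise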
[14] = target: Carbonic anhydrase 2 (Homo sapiens) (UniProt P00918); test: compounds binding carbonic anhydrase 2 – biochemical, small-molecule microarray, Alexa647-labelled CAII, profiling panel (AID 1122); settings: CAII-A647 binding fluorescence, higher = more signal
[15] = COS7 lysate on small-molecule microarray, probe aHis, 635 nm (AID 1123); settings: COS7 cell lysate, fluorescence, higher = more signal;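 further: z-score combines 667nm fluorescence intensity with signal-to-noise per printed compound spot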
[16] = probe aLAP1 signal on lysate-treated microarray – cell lysate, small-molecule microarray, COS7 lysate, primary screen (AID 1124); settings: probe aLAP1, fluorescence, higher = more signal;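 further: lysate comes from COS7 cells expressing LAP1 and is applied at 0.3 µg/mL; score merges spot fluorescence near 667 nm with signal-to-noise over triplicate slides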
Sam68 (KHDRBS1) = test: compounds binding KHDRBS1 protein – biochemical, small-molecule microarray, 635 nm fluorescence, primary screen (AID 1125); settings: higher = more signal;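 further: score merges 667 nm channel intensity with signal to noise over triplicate slides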
[17] = test system: Chordin-like protein 2 (CHRDL2); test: compounds binding chordin-like 2 – biochemical, small-molecule microarray, 635 nm fluorescence, primary screen (AID 1126); settings: fluorescence 635 nm, higher = more signal;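 further: printed compound slides probed with Chrdl2 protein at 4 µg/mL for 1 h at 4 C; score merges 667 nm emission intensity with signal to noise over three replicate slides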
[18] = target: Concanavalin-A (Canavalia ensiformis) (UniProt P02866); test: compounds binding concanavalin A lectin – biochemical, small-molecule microarray, Alexa647 label, 635 nm, artefact control for SMM control protein annotation, primary screen (AID 1127); settings: ConA-A647 binding fluorescence, higher = more signal;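 further: z combines 667 nm emission intensity with signal-to-noise across three replicate slides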
Concanavalin-A (Canavalia ensiformis), sequence (P02866 whole entry, looked up): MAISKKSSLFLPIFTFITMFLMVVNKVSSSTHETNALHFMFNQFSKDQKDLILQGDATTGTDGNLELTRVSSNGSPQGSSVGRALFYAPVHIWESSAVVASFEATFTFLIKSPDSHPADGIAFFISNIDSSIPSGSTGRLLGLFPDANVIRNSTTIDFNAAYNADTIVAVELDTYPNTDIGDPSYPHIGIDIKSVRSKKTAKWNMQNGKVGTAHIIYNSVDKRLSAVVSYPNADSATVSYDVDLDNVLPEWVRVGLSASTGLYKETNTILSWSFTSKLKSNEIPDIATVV

Compound	composite z-score [1]	z-score [2]	composite z-score [3]	composite z-score [4]	composite z-score [5]	composite z-score [6]	composite z-score [7]	composite z-score [8]	composite z-score [9]	composite z-score [10]	composite z-score (Albumin (Bos taurus))	composite Z-score [11]	composite z-score [12]	composite z-score [13]	composite z-score [14]	composite z-score [15]	composite z-score [16]	composite z-score (Sam68 (KHDRBS1))	composite z-score [17]	composite z-score [18]
CC(C)=CCCC(C)=CCON=C1C[C@@H](O)[C@@H](O)[C@@H]2[C@@H]3C(=O)N(C4CCCCC4)C(=O)[C@@H]3CC[C@H]12	0.684	-0.127	0.594	-0.432	-1.2	-0.0425	-0.0904	-0.341	-0.0853	0.713	-0.207	1.59 (inactive)	-0.0784	-0.164	0.106	0.0252	0.514	1.07	1.07	0.48
COC(=O)[C@H](C)NC(=O)CCC1CC(OC(=O)NCc2ccc3c(c2)OCO3)CC2(CCCC(COC(=O)NCCC(C)C)O2)O1 (stereo not given in full)	1.37	-0.166	0.694	-0.107	-0.682	-0.0977	-0.0553	-0.0047	0.302	1.48	0.492	-0.436 (inactive)	0.0488	-0.114	0.226	0.891	-0.308	1.31	0.0784	0.0667
CC(C)=NOC(C)CN1CCCc2nc(C)c(C)cc21 (stereo not given)	1.17	0.302	0.75	-0.291	-0.869	-0.0718	0.214	-0.0809	-0.0182	0.32	0.297	0.672 (inactive)	0.0482	0.0037	0.449	1.31	1.37	0.669	0.74	0.788
